An excerpt weighted towards active compounds, which were near 3.8% of everything screened.
PLK1 PBD block = inhibitors of human PLK1 polo-box domain binding | P53350 | Plk1 PBD binding of FITC phosphopeptide, fluorescence polarization | Potency, µM, for the others: max response, negative = inhibition, hits mostly inhibitors | 360,000 compounds, 2.8% hits; also: potency is read from the fitted curve at half-maximal effect; series mostly up to about 57 µM; % is scaled to controls: 0 for no effect and ±100 for the full control effect; nearly all actives have a fitted effect of over 65% in size
hERG WT inh = inhibitors of human wildtype KCNH2 potassium channel; AID 720551; Q12809; activity change, % at 1.84 µM; 340,000 compounds, 0.37% hits; U2OS, BacMam KCNH2, thallium flux FluxOr; active compounds read low;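 active = maximum activity change below -70%; inconclusive = maximum activity change between -70% and -50%; inactive = maximum activity change above -50%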; also: % is scaled to controls: 0 for no effect and ±100 for the full control effect
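U2OS cells transduced with wild-type KCNH2 virus are loaded with FluxOr dye for 45 min, and thallium flux is measured in kinetic reads before and after stimulation buffer. Rate constants are normalized to DMSO controls.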
MBNL1 CUG block = inhibitors of human MBNL1 binding to CUG repeat RNA; TR-FRET MBNL1-His/biotin-(CUG)12 binding, 665/545 ratio; Potency, µM (series often up to 57.5 µM), for inactives: at the top dose activity change, negative = inhibition, actives largely listed as inhibitors; 280,000 compounds, 0.036% hits; AID 2675; active = well fitted inhibition curve with a large enough effect in the signal ratio, with a control signal flat, not every such curve was filed as active; inconclusive = small, poorly fitted or top-dose-only effect, or effect the other way, or a change in a side signal; inactive = no such curve, though single readings can be large or run the other way; the % refers to the signal ratio; also: potency is read from the fitted curve at half-maximal effect; % is scaled to controls: 0 for no effect and ±100 for the full control effect
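Compound titration spanned 92 nM–58 uM against the MBNL1-His/biotin-(CUG)12 complex. After 60 min at room temperature with 5 nM streptavidin-XL665 and 0.055 ng/ul terbium anti-His, ratiometric 665/545 nm emission (Ex 340 nm) normalized to controls.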
KCNH2 3.1 block = blocks the human KCNH2 3.1 channel isoform | U2OS KCNH2 3.1, thallium flux FluxOr; active compounds read low | activity change, % (tested at about 1.8 µM) | 340,000 compounds, 0.95% hits;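 active = maximum activity change below -70%; inconclusive = maximum activity change from -70% to -50%; inactive = maximum activity change above -50%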;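 also: thallium influx rate constant from kinetic fluorescence after stimulation buffer; % is scaled to controls: 0 for no effect and ±100 for the full control effect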
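Normalized rate constant (relative to positive and negative DMSO controls) derived from a 2 min kinetic fluorescence read after stimulation; U2OS cells expressing the 3.1 isoform via virus at 1.77 x 10^8 /mL.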
VDR inh = vitamin D3 receptor (human) inhibition | 400,000 compounds, 0.93% hits | VDR-SRC2-3 peptide fluorescence polarization, 2 h | Potency, µM, without a hit: max response, negative = inhibition, actives largely listed as inhibitors | P11473; also: potency is read from the fitted curve at half-maximal effect; % is scaled to controls: 0 for no effect and ±100 for the full control effect
Target sequence (P11473 whole entry, looked up): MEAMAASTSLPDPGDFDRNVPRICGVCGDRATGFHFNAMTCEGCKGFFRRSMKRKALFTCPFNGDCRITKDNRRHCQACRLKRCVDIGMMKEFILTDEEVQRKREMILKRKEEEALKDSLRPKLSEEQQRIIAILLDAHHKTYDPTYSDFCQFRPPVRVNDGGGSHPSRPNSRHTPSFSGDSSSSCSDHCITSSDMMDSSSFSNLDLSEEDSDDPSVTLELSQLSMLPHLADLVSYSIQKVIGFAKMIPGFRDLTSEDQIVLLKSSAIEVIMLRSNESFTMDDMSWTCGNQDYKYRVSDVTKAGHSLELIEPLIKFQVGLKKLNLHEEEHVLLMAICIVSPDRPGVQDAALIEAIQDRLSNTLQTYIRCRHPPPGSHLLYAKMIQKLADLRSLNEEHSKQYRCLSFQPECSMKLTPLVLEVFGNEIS
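The screen uses fluorescence polarization to detect compounds that interfere with recruitment of the SRC2-3 coactivator peptide to VDR; plates are read after 2 h at room temperature.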
CBFb-RUNX1 inh = inhibitors of human CBF-beta and RUNX1 interaction. Q01196+Q13951. 230,000 tested, under 10 active. AlphaScreen CBFb-His/RUNX1-biotin binding, biochemical. Potency, µM (doses to about 59.8 µM), inactives show top-dose activity, negative = inhibition, hits mostly inhibitors; also: % of control where 0% means no effect
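His-tagged CBF-beta and biotinylated RUNX1 (30 nM each) were premixed 20 min at room temperature, exposed to compound for 15 min, then given nickel-chelate and streptavidin AlphaScreen beads (50 ng each). After 90 min, AlphaScreen signal was read.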
An asterisk follows results filed as active; u = inconclusive; x = no result given; [ ] = another dose, or the depositor's remark. Unless noted, calls follow the shape of the dose curve; as a rule, active = well fitted curve in the direction sought with a large enough effect; inconclusive = small, poorly fitted or top-dose-only effect, or another doubt; inactive = no such curve, though single readings can be large; an effect the other way counts as inactive or inconclusive.

SMILES | PLK1 PBD block | hERG WT inh | MBNL1 CUG block | KCNH2 3.1 block | VDR inh | CBFb-RUNX1 inh
COc1ccccc1CN1CCc2c([nH]c3ccccc23)C1 | -10.2% | 23.0 | 16.0% | -22.7 | -25.2% | x
Cc1noc(NS(=O)(=O)c2ccc(NC(=O)CSc3ncccn3)cc2)c1C | -11.4% | -4.9 | -5.6% | 8.1 | -17.2% | 3.5%
CC(=O)c1ccc(OCc2cn(CC(=O)c3ccc(O)cc3)nn2)c(C)c1 | -5.9% | 2.3 | x | 3.0 | x | x
Cn1c(CCN2CCOCC2)nc2cc(NS(=O)(=O)c3ccccc3)ccc21 | -14.2% | 22.7 | -7.8% | -3.3 | -6.4% | -1.4%
Cc1nnc(N(Cc2ccco2)C(=O)c2ccc(C#N)cc2)s1 | -4.2% | -0.8 | -9.7% | -1.2 | -3.9% | -1.2%
CN1CCN(CCOC2Cc3ccccc3Sc3ccc(Cl)cc32)CC1 (stereo unspecified) | -2.0% | u | 11.3% | -91.2* | -8.5% | u
Cc1ccc2c(C)cc(=S)[nH]c2c1 | u | -11.7 | x | 6.1 | -13.2% | 16.0%
COc1cc(/C=C2/C(=N)N3C(=NC2=O)SN=C3S(C)(=O)=O)ccc1OC(=O)c1ccco1 | u | -4.8 | 15.1% | 1.9 | u | x
C[C@@H]1CN([C@@H](C)CO)C(=O)Cc2cc(NC(=O)Nc3ccc4c(c3)OCO4)ccc2O[C@@H]1CN(C)C(=O)NC1CCCCC1 | -17.2% | 4.8 | x | -4.4 | -18.1% | x
O=C(CNC(=O)c1ccc(N2C(=O)c3ccccc3C2=O)cc1)OCC(=O)c1ccccc1 | 23.8µM* | -2.7 | x | -4.4 | -9.1% | 5.4%
Cc1cc(C)cc(C(=O)NCC(=O)OCC(=O)N(C)c2ccccc2)c1 | 23.8µM* | -16.6 | -2.3% | 1.9 | -17.7% | 1.7%
Cc1nn(-c2ccccc2)c2c1N(CCCC(=O)NC(C)c1ccccc1)C(=O)CS2 (stereo unspecified) | x | x | x | x | 19.4% | x
CCc1nnc(SCC(=O)Nc2cc(Cl)c(OC)cc2OC)c2cc3oc(C)cc3n12 | x | x | x | x | 4.2% | x
O=c1cc(-c2ccccc2)[nH]c2ccc(Cl)cc12 | x | x | x | x | 0.0% | 10.8%[89.1 µM]
O=c1cc(-c2ccccc2)[nH]c2ccc(F)cc12 | 5.2% | -12.4 | -0.9% | -98.5* | -1.9% | -4.0%[136 µM]
COc1cc(C(C)=O)ccc1OCc1cn(CC(=O)c2ccc(O)cc2)nn1 | 23.8µM* | -18.6 | x | -13.4 | 89.1µM* | x
CN(C)CC1CCC/C(=C/c2ccc(Cl)cc2)C1=O (stereo unspecified) | 5.97µM* | 5.0 | x | -4.1 | 79.4µM* | x
Cc1ccc(-c2csc3ncn(CC(=O)N4CCOCC4)c(=O)c23)cc1C | 29.9µM* | -9.0 | -12.8% | -3.0 | -1.5% | 3.9%
CCc1nnc(NC(=O)c2cc(-c3ccco3)nc3ccccc23)s1 | u | 2.4 | 9.7% | 9.7 | -9.4% | u
O=C(NNC(=O)c1cccc(Br)c1)Nc1ccc(Cl)cc1 | 21.2µM* | -2.7 | -2.2% | 4.9 | u | 0.8%
CCC(CC)c1nnc(NC(=O)CS(=O)(=O)c2ccccc2)s1 | 9.47µM* | 9.6 | 0.4% | 2.7 | u | x
CC(C)Oc1cccc(C(=O)C2CCCN(Cc3cccn3-c3ccccn3)C2)c1 (stereo unspecified) | 2.5% | u | -1.1% | -80.9* | 17.5% | -0.8%
CC(=O)Nc1ccc(S(=O)(=O)NCCC(=O)OCc2nnc(-c3ccccc3)o2)cc1 | -8.8% | -1.8 | x | 4.0 | 9.4% | x
COC(=O)CC1Oc2ccc(Cl)cc2-n2cc(-c3ccc(C)cc3)nc21 (stereo unspecified) | x | x | x | x | 17.2% | x
COC(=O)[C@@]1(Cc2ccc(F)cc2)[C@H]2c3cc(C(=O)N4CCCC4)n(CCc4ccccn4)c3C[C@H]2CN1C(=O)c1ccccc1 | 21.2µM* | 21.4 | 22.3% | 1.3 | -26.8% | 4.6%[2.36 µM]
SMILES | PLK1 PBD block | hERG WT inh | MBNL1 CUG block | KCNH2 3.1 block | VDR inh | CBFb-RUNX1 inh
COc1ccc(NC(=O)CNC(=O)Cn2cnc3sc4c(c3c2=O)CCCC4)cc1OC | 0.5% | -0.5 | -4.4% | 3.6 | 8.3% | x
O=C1CCc2cc(S(=O)(=O)NC(C(=O)N3CCN(c4ccccn4)CC3)c3ccccc3)ccc2N1 (stereo unspecified) | -14.0% | -117.2* | -3.6% | -7.8 | -9.1% | 3.6%
CCn1c(N2CCN(C(=O)/C=C/c3ccccc3)CC2)nc2ccccc21 | -5.2% | u | 2.0% | -90.3* | 8.2% | -3.7%
Cc1cc(Br)ccc1NC(=O)c1cc2c(=O)n(C)c3cc(Cl)ccc3c2s1 | x | x | x | x | 12.8% | x
Cc1cc2cc(CNC(=O)c3cccs3)ccc2n1C | 26.7µM* | x | 5.3%[11.5 µM] | 17.5 | -13.8% | u
CCn1ccc2c(OCC(=O)Nc3ccccc3C(F)(F)F)cccc2c1=O | x | x | x | x | 12.9% | x
Cc1cccc(NC(=O)CSc2nc(-c3ccco3)nc3cc(=O)[nH]n23)c1 | x | x | x | x | -3.0% | x
CCOC(=O)c1[nH]c2ccccc2c1NC(=O)c1cc(OC)cc(OC)c1 | x | x | x | x | -24.8% | x
COc1ccc(CCN2C(=O)CC(Cc3ccc(C)cc3)C2=O)cc1OC (stereo unspecified) | 11.9µM* | -2.3 | -5.4% | 21.4 | u | 3.8%

Screening data as filed in PubChem BioAssay.
